Experimental findings from paper PMC7862700, “An all-to-all approach to the identification of sequence-specific readers for epigenetic DNA modifications on cytosine” are described below.

Test in all cases: DAPPL (digital affinity profiling via proximity ligation, sequencing); 10 mM Tris-HCl pH 7.5, 50 mM NaCl, 1 mM DTT, 4% glycerol, room temperature, 30 min; GST-TFs on glutathione beads, 16-mer random dsDNA library, 0.1% formaldehyde crosslink after washing; high values mean tight binding
One test concerns the target T1, FEV (Homo sapiens, UniProt Q99581 1-238).
T1 sequence: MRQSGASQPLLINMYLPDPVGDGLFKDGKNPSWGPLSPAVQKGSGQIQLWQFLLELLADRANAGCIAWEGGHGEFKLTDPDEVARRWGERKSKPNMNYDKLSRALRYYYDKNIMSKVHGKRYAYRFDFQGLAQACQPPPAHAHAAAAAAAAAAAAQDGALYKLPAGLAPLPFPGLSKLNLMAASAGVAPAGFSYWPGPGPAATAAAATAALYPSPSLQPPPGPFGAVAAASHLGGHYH
The settings on record: protein: recombinant; tags: N-terminal GST; dsDNA, one strand shown. In outline: (§1)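 Human transcription factors fused to GST were expressed in yeast, captured on glutathione beads, given DNA barcodes and pooled with a GST-only negative control. Pools were incubated with 200 nmole of a 16-mer random double-stranded DNA library in Tris/NaCl/DTT/glycerol buffer at room temperature for 30 min. They were then washed, crosslinked with 0.1% formaldehyde, proximity-ligated (BsaI/T4 ligase, 1 h, 37 °C), PCR-amplified and sequenced on an Illumina NextSeq500. Binding signal is each 6-mer's read frequency for a factor divided by its frequency for the GST control.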

The target of another test is ETV5 (Homo sapiens, UniProt P41161 1-510). Particulars: protein: recombinant; tags: N-terminal GST; dsDNA, one strand shown. In outline: as §1
Sequence of ETV5 (P41161 whole entry): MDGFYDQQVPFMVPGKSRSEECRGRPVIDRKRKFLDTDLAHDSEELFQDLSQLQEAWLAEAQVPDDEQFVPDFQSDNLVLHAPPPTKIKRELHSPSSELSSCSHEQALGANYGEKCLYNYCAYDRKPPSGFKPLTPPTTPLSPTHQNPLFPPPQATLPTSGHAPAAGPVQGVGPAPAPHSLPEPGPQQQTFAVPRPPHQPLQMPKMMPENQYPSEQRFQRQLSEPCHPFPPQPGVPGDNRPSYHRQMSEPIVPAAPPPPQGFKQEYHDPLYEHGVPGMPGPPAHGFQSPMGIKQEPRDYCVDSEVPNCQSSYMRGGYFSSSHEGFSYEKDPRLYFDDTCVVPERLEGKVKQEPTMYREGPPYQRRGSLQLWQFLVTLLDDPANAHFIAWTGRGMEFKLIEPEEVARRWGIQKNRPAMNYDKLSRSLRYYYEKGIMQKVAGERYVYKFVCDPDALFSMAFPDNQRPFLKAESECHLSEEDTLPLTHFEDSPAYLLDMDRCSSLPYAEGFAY
The target of a further test is HSF1 (Homo sapiens, UniProt Q00613 1-529). The settings on record: protein: recombinant; tags: N-terminal GST; chain copies: 3; dsDNA, one strand shown. The gist of the method: as §1
Sequence of HSF1 (Q00613 whole entry): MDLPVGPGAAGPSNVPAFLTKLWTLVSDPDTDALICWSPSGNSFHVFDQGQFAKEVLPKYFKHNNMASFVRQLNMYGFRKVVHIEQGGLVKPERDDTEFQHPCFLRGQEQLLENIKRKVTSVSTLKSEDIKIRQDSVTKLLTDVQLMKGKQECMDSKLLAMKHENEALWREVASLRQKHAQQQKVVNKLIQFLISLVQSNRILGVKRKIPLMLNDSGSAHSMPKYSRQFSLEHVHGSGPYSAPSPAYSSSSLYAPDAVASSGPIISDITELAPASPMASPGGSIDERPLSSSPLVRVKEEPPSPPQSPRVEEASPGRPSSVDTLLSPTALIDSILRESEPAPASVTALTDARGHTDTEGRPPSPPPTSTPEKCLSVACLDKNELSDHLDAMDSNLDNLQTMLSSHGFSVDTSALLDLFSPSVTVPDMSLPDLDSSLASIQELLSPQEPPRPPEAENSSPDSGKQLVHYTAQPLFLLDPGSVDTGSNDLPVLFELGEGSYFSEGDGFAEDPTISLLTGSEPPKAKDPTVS
In the next test the target is T2, SPIC (Homo sapiens, UniProt Q8N5J4 1-248).
T2 sequence: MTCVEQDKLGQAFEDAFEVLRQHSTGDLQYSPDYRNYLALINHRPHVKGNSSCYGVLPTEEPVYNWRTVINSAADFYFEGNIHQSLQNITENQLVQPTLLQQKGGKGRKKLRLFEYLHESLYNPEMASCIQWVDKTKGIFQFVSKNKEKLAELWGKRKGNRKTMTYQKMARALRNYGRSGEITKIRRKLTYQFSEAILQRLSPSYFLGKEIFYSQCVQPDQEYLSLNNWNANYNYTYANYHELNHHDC
Particulars: protein: recombinant; tags: N-terminal GST; dsDNA, one strand shown. In outline: as §1

The target of the next test is ELF4 (Homo sapiens, UniProt Q99607 1-663). Particulars: protein: recombinant; tags: N-terminal GST; dsDNA, one strand shown. The gist of the method: as §1
Sequence of ELF4 (Q99607 whole entry): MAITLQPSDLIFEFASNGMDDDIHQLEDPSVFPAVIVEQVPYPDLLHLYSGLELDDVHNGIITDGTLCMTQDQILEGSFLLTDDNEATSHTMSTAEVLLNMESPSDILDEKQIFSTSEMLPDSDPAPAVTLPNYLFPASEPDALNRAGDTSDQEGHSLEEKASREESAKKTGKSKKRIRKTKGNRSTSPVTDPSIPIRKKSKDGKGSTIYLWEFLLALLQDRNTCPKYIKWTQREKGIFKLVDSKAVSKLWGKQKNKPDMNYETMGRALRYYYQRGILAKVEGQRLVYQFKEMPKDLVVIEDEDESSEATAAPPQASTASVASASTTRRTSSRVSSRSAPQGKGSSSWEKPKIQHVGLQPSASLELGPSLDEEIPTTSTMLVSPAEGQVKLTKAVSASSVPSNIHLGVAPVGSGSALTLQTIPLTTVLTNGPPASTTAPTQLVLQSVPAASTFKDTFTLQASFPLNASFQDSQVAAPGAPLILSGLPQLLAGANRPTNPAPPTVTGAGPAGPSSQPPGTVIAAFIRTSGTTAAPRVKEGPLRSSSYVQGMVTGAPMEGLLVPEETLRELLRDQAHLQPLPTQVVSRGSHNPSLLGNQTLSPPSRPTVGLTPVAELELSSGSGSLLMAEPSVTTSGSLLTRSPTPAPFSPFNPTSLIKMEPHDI
Another test deals with T3, ELK4 (Homo sapiens, UniProt P28324-2 1-405).
T3 sequence: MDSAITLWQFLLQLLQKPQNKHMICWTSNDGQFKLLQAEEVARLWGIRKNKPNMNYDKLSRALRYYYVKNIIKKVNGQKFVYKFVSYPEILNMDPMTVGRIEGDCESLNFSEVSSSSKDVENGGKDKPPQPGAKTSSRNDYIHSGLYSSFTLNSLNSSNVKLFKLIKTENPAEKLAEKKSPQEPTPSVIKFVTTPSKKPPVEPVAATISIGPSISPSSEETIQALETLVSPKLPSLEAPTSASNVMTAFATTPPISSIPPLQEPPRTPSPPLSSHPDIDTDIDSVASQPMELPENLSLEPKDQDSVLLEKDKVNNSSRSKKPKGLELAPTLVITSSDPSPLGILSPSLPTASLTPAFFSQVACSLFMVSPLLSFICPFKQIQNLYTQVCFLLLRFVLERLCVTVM
Particulars: protein: recombinant; tags: N-terminal GST; dsDNA, one strand shown. In outline:
as §1

For another test, the target named is T4, ETV2 (Homo sapiens, UniProt O00321 1-342).
T4 sequence: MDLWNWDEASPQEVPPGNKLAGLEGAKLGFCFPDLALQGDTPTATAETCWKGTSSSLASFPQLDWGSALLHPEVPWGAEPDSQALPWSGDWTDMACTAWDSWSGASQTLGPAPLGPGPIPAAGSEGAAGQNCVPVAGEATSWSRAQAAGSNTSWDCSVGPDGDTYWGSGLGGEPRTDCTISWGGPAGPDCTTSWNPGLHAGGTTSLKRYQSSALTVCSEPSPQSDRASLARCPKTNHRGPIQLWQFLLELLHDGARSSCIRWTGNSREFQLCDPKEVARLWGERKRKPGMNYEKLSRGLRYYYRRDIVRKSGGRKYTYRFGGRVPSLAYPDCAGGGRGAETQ
Particulars: protein: recombinant; tags: N-terminal GST; dsDNA, one strand shown. The gist of the method:
as §1

The target in a further test is T5, ELF3 (Homo sapiens, UniProt P78545 1-371).
T5 sequence: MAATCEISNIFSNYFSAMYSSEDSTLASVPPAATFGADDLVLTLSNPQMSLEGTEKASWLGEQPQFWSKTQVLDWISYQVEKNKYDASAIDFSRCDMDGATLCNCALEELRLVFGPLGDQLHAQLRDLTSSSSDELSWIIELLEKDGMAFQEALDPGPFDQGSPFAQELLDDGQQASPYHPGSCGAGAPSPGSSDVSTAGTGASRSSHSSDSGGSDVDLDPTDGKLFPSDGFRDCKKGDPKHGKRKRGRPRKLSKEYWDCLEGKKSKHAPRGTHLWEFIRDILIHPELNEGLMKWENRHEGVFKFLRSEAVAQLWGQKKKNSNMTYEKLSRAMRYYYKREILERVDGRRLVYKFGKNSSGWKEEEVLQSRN
The settings on record: protein: recombinant; tags: N-terminal GST; dsDNA, one strand shown. The gist of the method: as §1

The next test deals with CRX (Homo sapiens, UniProt O43186 1-299). Particulars: protein: recombinant; tags: N-terminal GST; dsDNA, one strand shown. The gist of the method:
as §1

The target of a further test is ETV1 (Homo sapiens, UniProt P50549 1-477). Particulars: protein: recombinant; tags: N-terminal GST; dsDNA, one strand shown. The gist of the method: as §1
Sequence of ETV1 (P50549 whole entry): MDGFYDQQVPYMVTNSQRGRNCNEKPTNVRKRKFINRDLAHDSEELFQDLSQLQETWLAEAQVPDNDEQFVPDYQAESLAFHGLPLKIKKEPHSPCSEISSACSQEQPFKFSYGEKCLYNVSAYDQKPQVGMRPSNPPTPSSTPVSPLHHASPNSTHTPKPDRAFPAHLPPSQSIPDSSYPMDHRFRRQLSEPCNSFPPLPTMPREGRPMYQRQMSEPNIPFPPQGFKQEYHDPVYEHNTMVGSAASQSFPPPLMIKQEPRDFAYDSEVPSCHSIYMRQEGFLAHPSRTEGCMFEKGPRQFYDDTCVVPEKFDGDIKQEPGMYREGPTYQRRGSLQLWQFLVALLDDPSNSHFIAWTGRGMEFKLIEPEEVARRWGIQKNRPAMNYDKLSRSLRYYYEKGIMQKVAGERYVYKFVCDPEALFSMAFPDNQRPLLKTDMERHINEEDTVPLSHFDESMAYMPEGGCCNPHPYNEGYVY

Sequence of CRX (O43186 whole entry): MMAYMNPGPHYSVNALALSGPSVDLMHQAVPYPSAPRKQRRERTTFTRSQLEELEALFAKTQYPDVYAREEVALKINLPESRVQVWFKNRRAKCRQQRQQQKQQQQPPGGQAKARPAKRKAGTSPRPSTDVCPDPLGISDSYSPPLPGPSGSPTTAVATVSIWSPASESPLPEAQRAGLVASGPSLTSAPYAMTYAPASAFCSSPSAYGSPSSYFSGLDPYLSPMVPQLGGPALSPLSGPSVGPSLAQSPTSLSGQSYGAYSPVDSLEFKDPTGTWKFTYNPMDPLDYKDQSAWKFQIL

With TATTCG, the binding signal was 1.06 fold enrichment (6-mer frequency, TF over GST control) with FEV; 1.11 fold enrichment (6-mer frequency, TF over GST control) in the test with ETV5; 1.64 fold enrichment (6-mer frequency, TF over GST control) in the test with HSF1; 1.17 fold enrichment (6-mer frequency, TF over GST control) in the test with SPIC; 1.17 fold enrichment (6-mer frequency, TF over GST control) with ELF4; 1.22 fold enrichment (6-mer frequency, TF over GST control) with ELK4. The binding signal in the test with ETV2 was 1.24 fold enrichment (6-mer frequency, TF over GST control); with ELF3, 1.35 fold enrichment (6-mer frequency, TF over GST control); with CRX, 1.43 fold enrichment (6-mer frequency, TF over GST control); with ETV1, 1.05 fold enrichment (6-mer frequency, TF over GST control).
Turning to TAAACC, the binding signal in the test with FEV is 1.29 fold enrichment (6-mer frequency, TF over GST control); with ETV5, 1.23 fold enrichment (6-mer frequency, TF over GST control); with HSF1 it was 1.46 fold enrichment (6-mer frequency, TF over GST control); with SPIC, 1.13 fold enrichment (6-mer frequency, TF over GST control); in the test with ELF4, 1.19 fold enrichment (6-mer frequency, TF over GST control); with ELK4 it was 1.32 fold enrichment (6-mer frequency, TF over GST control). The binding signal in the test with ETV2 is 1.27 fold enrichment (6-mer frequency, TF over GST control); with ELF3, 1.35 fold enrichment (6-mer frequency, TF over GST control); with CRX, 2.11 fold enrichment (6-mer frequency, TF over GST control); with ETV1, 1.23 fold enrichment (6-mer frequency, TF over GST control).
Regarding TGGAAT, the binding signal was 1.21 fold enrichment (6-mer frequency, TF over GST control) with FEV; 1.22 fold enrichment (6-mer frequency, TF over GST control) with ETV5; 2.63 fold enrichment (6-mer frequency, TF over GST control) with HSF1; 1.22 fold enrichment (6-mer frequency, TF over GST control) with SPIC; 1.14 fold enrichment (6-mer frequency, TF over GST control) in the test with ELF4; 1.21 fold enrichment (6-mer frequency, TF over GST control) with ELK4. Besides, the binding signal with ETV2 was 1.47 fold enrichment (6-mer frequency, TF over GST control); with ELF3, 1.21 fold enrichment (6-mer frequency, TF over GST control); with CRX, 1.77 fold enrichment (6-mer frequency, TF over GST control); with ETV1, 1.24 fold enrichment (6-mer frequency, TF over GST control).
For AGAAAT, the binding signal with FEV is 1.12 fold enrichment (6-mer frequency, TF over GST control); in the test with ETV5, 1.17 fold enrichment (6-mer frequency, TF over GST control); with HSF1, 2.04 fold enrichment (6-mer frequency, TF over GST control); with SPIC, 1.22 fold enrichment (6-mer frequency, TF over GST control); with ELF4, 1.15 fold enrichment (6-mer frequency, TF over GST control); in the test with ELK4, 1.03 fold enrichment (6-mer frequency, TF over GST control). Moreover, the binding signal with ETV2 is 1.19 fold enrichment (6-mer frequency, TF over GST control); with ELF3, 1.2 fold enrichment (6-mer frequency, TF over GST control); in the test with CRX it was 1.35 fold enrichment (6-mer frequency, TF over GST control); with ETV1, 1.13 fold enrichment (6-mer frequency, TF over GST control).
As to CTGGCA, the binding signal with FEV was 1.27 fold enrichment (6-mer frequency, TF over GST control); with ETV5, 1.21 fold enrichment (6-mer frequency, TF over GST control); with HSF1, 1.62 fold enrichment (6-mer frequency, TF over GST control); with SPIC, 1.28 fold enrichment (6-mer frequency, TF over GST control); with ELF4 it was 1.35 fold enrichment (6-mer frequency, TF over GST control); with ELK4, 1.27 fold enrichment (6-mer frequency, TF over GST control). The binding signal was 1.49 fold enrichment (6-mer frequency, TF over GST control) with ETV2; 1.3 fold enrichment (6-mer frequency, TF over GST control) with ELF3; 1.19 fold enrichment (6-mer frequency, TF over GST control) in the test with CRX; 1.27 fold enrichment (6-mer frequency, TF over GST control) with ETV1.
As for CCTCTG, the binding signal with FEV is 1.48 fold enrichment (6-mer frequency, TF over GST control); with ETV5, 1.56 fold enrichment (6-mer frequency, TF over GST control); in the test with HSF1 it was 1.39 fold enrichment (6-mer frequency, TF over GST control); with SPIC, 1.44 fold enrichment (6-mer frequency, TF over GST control); in the test with ELF4, 1.66 fold enrichment (6-mer frequency, TF over GST control); with ELK4 it was 1.9 fold enrichment (6-mer frequency, TF over GST control). Also, the binding signal with ETV2 is 1.5 fold enrichment (6-mer frequency, TF over GST control); in the test with ELF3, 1.73 fold enrichment (6-mer frequency, TF over GST control); in the test with CRX it was 1.36 fold enrichment (6-mer frequency, TF over GST control); with ETV1, 1.67 fold enrichment (6-mer frequency, TF over GST control).
In the case of GCTCGA, the binding signal with FEV was 1.25 fold enrichment (6-mer frequency, TF over GST control); with ETV5, 1.22 fold enrichment (6-mer frequency, TF over GST control); with HSF1, 1.74 fold enrichment (6-mer frequency, TF over GST control); with SPIC it was 1.31 fold enrichment (6-mer frequency, TF over GST control); with ELF4, 1.25 fold enrichment (6-mer frequency, TF over GST control); in the test with ELK4 it was 1.29 fold enrichment (6-mer frequency, TF over GST control). For the same sequence, the binding signal was 1.07 fold enrichment (6-mer frequency, TF over GST control) with ETV2; 1.24 fold enrichment (6-mer frequency, TF over GST control) with ELF3; 1.17 fold enrichment (6-mer frequency, TF over GST control) with CRX; 1.07 fold enrichment (6-mer frequency, TF over GST control) with ETV1.
